Laboratory results published in PubChem BioAssay AID588676 (Johns Hopkins Ion Channel Center, 2011).
Among all 310,000 compounds or so, about 3,900 (1.3%) were called active. The sample holds actives, similar compounds and a random draw of the others, so the mix is not that of the screen.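 Rule for the calls: active = calcium-response B-score plate-corrected more than 3 library SD below zero, starting fluorescence within 5 deviations, no agonist response on first addition; inactive = the rest.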

Target: Mas-related G-protein coupled receptor member X1 (Homo sapiens) (UniProt Q96LB2)
Assay: antagonists of human MrgX1 receptor, primary screen, HEK293 cells, Fluo-4 calcium flux (AID 588676);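 for B-score: peak minus trough fluorescence over baseline after final BAM8-22 challenge near maximal dose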
Conditions: Fluo-4, BAM8-22 antagonism, at 10 µM; hits give low values

Mas-related G-protein coupled receptor member X1 (Homo sapiens), sequence (Q96LB2 whole entry, looked up): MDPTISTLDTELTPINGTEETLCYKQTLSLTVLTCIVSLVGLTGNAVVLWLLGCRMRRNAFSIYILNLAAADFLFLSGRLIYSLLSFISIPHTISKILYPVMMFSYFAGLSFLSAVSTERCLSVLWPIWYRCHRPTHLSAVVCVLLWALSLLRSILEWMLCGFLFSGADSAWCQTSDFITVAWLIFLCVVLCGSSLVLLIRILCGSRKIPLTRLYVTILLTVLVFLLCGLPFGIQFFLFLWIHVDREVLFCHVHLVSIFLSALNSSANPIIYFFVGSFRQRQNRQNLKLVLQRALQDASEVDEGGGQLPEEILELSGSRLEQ

`COc1ccccc1OCCC(=O)OCC(=O)NCc1ccccc1` was tested. Which B-score did it give?
Its B-score is “inactive”.

`Cc1ccccc1OCCC(=O)OCC(=O)NC(C)c1ccccc1` (stereo not drawn) was tested. Which B-score did it give?
The B-score was “inactive”.

For `CCSc1nsc(NC(=O)Nc2ccccc2OC)n1`, which B-score is on record?
The B-score was “inactive”.

`COC(=O)c1c(NC(=O)COc2ccc(Cl)cc2Cl)sc2c1CC(C)(C)NC2(C)C` was tested. Which B-score did it give?
The B-score was “inactive”.

With `Cc1ccc(Nc2cc(C)nc3c(C)ccc([N+](=O)[O-])c23)cc1` as the compound, how does the B-score read?
Its B-score is “inactive”.

With `CC1(C)CC(=O)CC2(C1)NCC(c1ccccc1Cl)c1c2[nH]c2ccccc12` (stereo not drawn) as the compound, how does the B-score read?
The B-score was “inactive”.

With `Cc1nc(-c2ccc(F)cc2)c(CC(=O)N2CCN(S(=O)(=O)c3ccc(F)cc3)CC2)s1` as the compound, how does the B-score read?
Its B-score is “inactive”.

Which B-score does the source give for `C=CCSc1nc(Cc2ccc(Cl)cc2)nc2ccccc12` here?
Its B-score is -5.91 (active).

Which B-score does the source give for `COCCn1c(C)cc(C(=O)COC(=O)/C=C/c2cccc(OC)c2)c1C` here?
The B-score was “inactive”.

With `Cc1ccc(-c2cn(S(=O)(=O)c3cccc([N+](=O)[O-])c3)nc2N)cc1` as the compound, how does the B-score read?
Its B-score is “inactive”.

For `O=[N+]([O-])c1ccc2nc(-c3ccccn3)[nH]c2c1`, which B-score is on record?
Its B-score is “inactive”.

How did the B-score turn out when `Cc1cc(C)cc(C(=O)OCC(=O)NCCNC(=O)COC(=O)c2cc(C)cc(C)c2)c1` was run?
Its B-score is “inactive”.

For `CCOc1ccc(C(=O)Nc2ccncc2)cc1`, which B-score is on record?
The B-score was “inactive”.

For `Cc1cc(C)nc(N2CCC(C(=O)Nc3ccc4c(c3)OCCO4)CC2)n1`, which B-score is on record?
The B-score was “inactive”.

`COc1ccc2c(c1)[C@H]1[C@H](CO2)[C@H](c2ccccc2)[C@]2(C)C(=O)Nc3cc(F)c(F)cc3C(=O)N12` was tested. Which B-score did it give?
Its B-score is “inactive”.

For `Cc1ccc(-n2cnc3ncnc(-c4ccccc4)c32)cc1`, which B-score is on record?
The B-score was “inactive”.

With `COc1ccc(C)cc1Nc1nc(C)nc2c1oc1ccccc12` as the compound, how does the B-score read?
Its B-score is “inactive”.

How did the B-score turn out when `O=[N+]([O-])c1ccc2c(c1)Nc1nc3ccccc3nc1N2` was run?
Its B-score is -4.67 (active).

Which B-score does the source give for `O=C(CN1CCCCCC1)Nc1c(Cl)cc(Cl)cc1Cl` here?
The B-score was “inactive”.

How did the B-score turn out when `CCC(C(=O)NC1CCCCC1)N(C(=O)c1snc(C(N)=O)c1N)c1ccc(OC)cc1OC` (stereo not drawn) was run?
Its B-score is “inactive”.

`CCOC(=O)N1CCN(C(=O)c2cn(C)c3ccc(S(=O)(=O)N(CC)CC)cc3c2=O)CC1` was tested. Which B-score did it give?
The B-score was “inactive”.

Which B-score does the source give for `N#Cc1ccc(OCc2nnc(-c3ccc([N+](=O)[O-])cc3)o2)cc1` here?
Its B-score is -5.3 (active).

For `CC(=O)OCCN(CCCn1c(-c2ccncc2)nc2ccccc21)c1nc(-c2ccc(C)cc2)cs1`, which B-score is on record?
Its B-score is “inactive”.

With `Cc1cccc(NC(=O)c2nc(S(=O)(=O)Cc3ccccc3)ncc2Cl)c1` as the compound, how does the B-score read?
Its B-score is “inactive”.

With `CCOC(=O)Cc1csc(SCc2cc(=O)oc3cc(O)ccc23)n1` as the compound, how does the B-score read?
Its B-score is -5.51 (active).

For `Cc1ccc(S(=O)(=O)CCC(=O)OCC(=O)N(C)C2CCS(=O)(=O)C2)cc1` (stereo not drawn), which B-score is on record?
Its B-score is “inactive”.

Which B-score does the source give for `CCOC(=O)C1CN(S(=O)(=O)c2ccc(OC)cc2)c2cc(Cl)ccc2O1` (stereo not drawn) here?
Its B-score is “inactive”.

`CC1=NN(c2cccc(Cl)c2)C(=O)C12CC(C)=C(C)CS2` (stereo not drawn) was tested. Which B-score did it give?
The B-score was “inactive”.

For `O=C(CSCc1ccc(Cl)cc1)N1CCN(Cc2ccc3c(c2)OCO3)CC1`, which B-score is on record?
The B-score was “inactive”.

For `NC(=O)C1(C(N)=O)OC1c1ccc(Cl)cc1Cl` (stereo not drawn), which B-score is on record?
The B-score was “inactive”.

`CCOc1ccccc1C1CC(c2ccc(Cl)cc2)Nc2nc(N)nn21` (stereo not drawn) was tested. Which B-score did it give?
The B-score was -7.74 (active).

With `CC(=O)N(C)c1ccc(NC(=O)Nc2cccc3ccccc23)cc1` as the compound, how does the B-score read?
The B-score was “inactive”.

How did the B-score turn out when `CCCC(=O)Nc1ccc2c(c1)nc(CCNC(=O)c1ccco1)n2C` was run?
The B-score was “inactive”.

With `CN(C)CCCn1c(=O)n(Cc2ccccc2)c(=O)c2c3c(sc21)CCCCC3` as the compound, how does the B-score read?
Its B-score is “inactive”.

For `NS(=O)(=O)c1ccc(CCNC(=S)Nc2ccc(S(N)(=O)=O)cc2)cc1`, which B-score is on record?
The B-score was “inactive”.

`C=CCNC(=O)c1csc(-c2ccccc2)n1` was tested. Which B-score did it give?
Its B-score is -6.07 (active).

With `COCC(C)NC(=O)c1ccc(Cl)c(Cl)c1` (stereo not drawn) as the compound, how does the B-score read?
Its B-score is -8.76 (active).

With `CCOc1ccc(C(=O)Nc2ccc(S(=O)(=O)Nc3cc(C)on3)cc2)cc1` as the compound, how does the B-score read?
Its B-score is “inactive”.

Which B-score does the source give for `CCOC(=O)CC1C(=O)NCCN1c1nc2c(C)cccn2c(=O)c1/C=C1\SC(=S)N(C(C)CC)C1=O` (stereo not drawn) here?
Its B-score is “inactive”.

`COc1cccc(-c2cc(C(=O)N/N=C/c3ccc(OC)c(COC(C)=O)c3)c3ccccc3n2)c1` was tested. Which B-score did it give?
The B-score was -7.49 (active).

Which B-score does the source give for `CCOc1ccc(S(=O)(=O)NCCC(=O)N2CCCCCCC2)cc1` here?
Its B-score is “inactive”.

With `COCCNC(=O)c1ccccc1NS(=O)(=O)c1ccc(C)c([N+](=O)[O-])c1` as the compound, how does the B-score read?
The B-score was -4.52 (active).

`COc1ccccc1CNC(=O)C1CCN(S(=O)(=O)c2ccc3c(c2)OCCO3)CC1` was tested. Which B-score did it give?
The B-score was “inactive”.

`Clc1ccc(Nc2ccc3ccccc3n2)cc1` was tested. Which B-score did it give?
Its B-score is “inactive”.

Which B-score does the source give for `O=C(NC1CCCCC1)C1c2ccccc2C(=O)N1Cc1ccco1` (stereo not drawn) here?
Its B-score is -7.6 (active).

How did the B-score turn out when `O=[N+]([O-])c1ccc2c(c1)C(N1CCOCC1)/C(=C/C1(O)CCCCC1)O2` (stereo not drawn) was run?
Its B-score is “inactive”.

With `CCOC(=O)c1c(NC(=O)CSc2nccc(=O)[nH]2)sc(C)c1C` as the compound, how does the B-score read?
Its B-score is “inactive”.

How did the B-score turn out when `COC(=O)c1sc(-c2ccc(C(C)(C)C)cc2)cc1NC(=O)/C=C/C(=O)O` was run?
The B-score was -9.91 (active).

With `O=C(COC(=O)Cc1c[nH]c2ccccc12)NCCc1ccccc1` as the compound, how does the B-score read?
The B-score was “inactive”.

Which B-score does the source give for `NC(=O)c1ccccc1N=Cc1ccc2ccccc2c1` here?
The B-score was “inactive”.

Which B-score does the source give for `Cc1ccc(CN(CC(=O)NCC2CCCO2)S(=O)(=O)c2ccc(C)cc2)cc1` (stereo not drawn) here?
Its B-score is “inactive”.

Which B-score does the source give for `CC(C)CC(O)C1CCN(C(=O)CCc2nnc(-c3ccc4c(c3)OCO4)o2)CC1` (stereo not drawn) here?
Its B-score is “inactive”.

For `Cc1cc(NC(=O)/C=C/C(=O)N(c2ccccc2C)C(C(=O)NC2CCCC2)c2ccc(F)cc2)no1` (stereo not drawn), which B-score is on record?
The B-score was “inactive”.

For `CCCc1cc(=O)oc2c(C)c(OCC(=O)N3CCC(C(=O)O)CC3)ccc12`, which B-score is on record?
Its B-score is “inactive”.

`Cc1cc(F)ccc1S(=O)(=O)Nc1ncnc2scc(-c3ccc(F)cc3)c12` was tested. Which B-score did it give?
The B-score was “inactive”.

Which B-score does the source give for `Cc1cccn2c(=O)c(/C=C3\SC(=S)N(CC(C)C)C3=O)c(NCCCOC(C)C)nc12` here?
Its B-score is -11.6 (active).

Which B-score does the source give for `CCCOc1ccc(NC(=O)CC2C(=O)N(C)C(=S)N2Cc2ccc3c(c2)OCO3)cc1` (stereo not drawn) here?
Its B-score is “inactive”.

How did the B-score turn out when `COc1cccc(CNC(=O)CN(C)S(=O)(=O)c2ccc3c(c2)c(=O)n(C)c(=O)n3C)c1` was run?
The B-score was “inactive”.

For `COc1cccc(-c2cccc(NC(=O)C3CCN(C4CCC4)CC3)c2)c1`, which B-score is on record?
Its B-score is “inactive”.

For `CNC(=S)N1CCN(c2ccccn2)CC1`, which B-score is on record?
Its B-score is “inactive”.

Which B-score does the source give for `CCN(CC)c1ccc(C2C3CCCCC3(O)CCN2CC(=O)Nc2ccccc2)cc1` (stereo not drawn) here?
The B-score was -5.44 (active).

For `COc1ccc(NS(=O)(=O)c2cc(NC(=O)CC(=O)c3ccc([N+](=O)[O-])cc3)ccc2C)cc1`, which B-score is on record?
The B-score was “inactive”.

Which B-score does the source give for `O=C(CCS(=O)(=O)c1cccc2nonc12)NCCc1ccccc1Cl` here?
Its B-score is “inactive”.

How did the B-score turn out when `CCCn1c(=O)c2ccccc2n2c(SCC(=O)/C(C#N)=C(\C)N)nnc12` was run?
The B-score was -7.91 (active).

How did the B-score turn out when `Nc1nc(NCC2CCCO2)nc(Nc2ccccc2F)c1[N+](=O)[O-]` (stereo not drawn) was run?
The B-score was “inactive”.

For `CCn1c(SCC(=O)NC2CC2)nnc1-c1ccccc1OC`, which B-score is on record?
The B-score was “inactive”.

For `C=CCOc1cccc(C2C(C(=O)c3ccc(C)o3)=C(O)C(=O)N2c2nnc(C)s2)c1` (stereo not drawn), which B-score is on record?
The B-score was -4.61 (active).

With `COc1ccc2cc(-c3[nH]ncc3CNCCn3nc(C)cc3C)ccc2c1` as the compound, how does the B-score read?
Its B-score is “inactive”.

Which B-score does the source give for `CCOc1ccc(C(C)=O)cc1COC(=O)CN1C(=O)NC2(CCCC2)C1=O` here?
Its B-score is “inactive”.

How did the B-score turn out when `CCOc1ccc(NC(=O)COc2ccc(C(=O)NC3CCCc4ccccc43)cc2OC)cc1` (stereo not drawn) was run?
Its B-score is “inactive”.

How did the B-score turn out when `O=C(NC(C(=O)NCCN1CCOCC1)C12CC3CC(CC(C3)C1)C2)C1CCCCC1` (stereo not drawn) was run?
The B-score was “inactive”.

How did the B-score turn out when `O=C(Cn1ccc([N+](=O)[O-])n1)NCc1cccs1` was run?
The B-score was “inactive”.

How did the B-score turn out when `CCOC(=O)c1nnn2c1nc(N1CCN(c3ccccc3)CC1)c1ccccc12` was run?
The B-score was “inactive”.
